Measured values published in PubChem BioAssay (NCATS).
“And” between values parts separate entries of the source, which are not always exact repeats. Identical values can stand only once. Results filed as inconclusive are left out. Values without a mark were called inactive. The source made the active and inactive calls. Calls follow the shape of the dose curve; as a rule, active = well fitted inhibition curve with a large enough effect; inconclusive = small, poorly fitted or top-dose-only effect; inactive = flat fitted curve, though single readings scatter.

The compounds below were run on KB-3-1 (assay: Cytotoxic Profiling of Annotated Libraries Using Quantitative High-Throughput Screening (AID 1296008; also: nearly all actives have a fitted effect of over 60% in size)). Conditions: Five cell lines viability, CellTiter-Glo ATP luminescence, 48-72 h; max response: hits give low values.
Outline: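 Compounds were pin-transferred onto cells and incubated 48 or 72 hr at 37 degree Celsius, 95% humidity. CellTiter-Glo was added, plates sat 10 min at room temperature, then ATP-coupled luminescence was imaged as the viability read-out.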
% is scaled to controls: 0 for no effect and ±100 for the full control effect; potency is read from the fitted curve at half-maximal effect.

Row | SMILES | max response | outcome | Potency
1 | CC(N)C12CC3CC(CC(C3)C1)C2 (stereo unspecified) | 16.9% and 3.92% |  | 
2 | COc1cccc(N(C)C(=S)Oc2ccc3c(c2)CCCC3)n1 | -2.71% and 6.85% |  | 
3 | NC(=O)c1cccc(N)c1 |  | inactive | 
4 | O=c1oc2c(O)c(O)cc3c(=O)oc4c(O)c(O)cc1c4c23 | -24.2% and 0.262% |  | 
5 | Nc1nc(=S)c2[nH]cnc2[nH]1 |  |  | 5.17 µM (active) and 3.66 µM (active) and 1.32 µM (active)
6 | N[C@@H](C(=O)N[C@@H]1C(=O)N2C(C(=O)O)=C(Cl)CS[C@H]12)c1ccccc1 | 16.8% and 8.23% |  | 
7 | CC(C)C[C@H](NC(=O)[C@H](CCc1ccccc1)NC(=O)CN1CCOCC1)C(=O)N[C@@H](Cc1ccccc1)C(=O)N[C@@H](CC(C)C)C(=O)[C@@]1(C)CO1 |  |  | 1.84 µM (active) and 132 nM (active)
8 | NC(=O)c1ccc2[nH]ccc2c1 | 5.8% |  | 
9 | COC(c1ccccc1)(c1ccccc1)[C@H](Oc1nc(C)cc(C)n1)C(=O)O | 0.37% | inactive | 
10 | COc1nc(N)nc2c1ncn2[C@@H]1O[C@H](CO)[C@@H](O)[C@@H]1O |  | inactive | 
11 | COC(=O)Nc1nc2ccc(Sc3ccccc3)cc2[nH]1 |  |  | 1.66 µM (active)
12 | CCN(CC)CCn1c(=O)c(Cc2ccc(OC)cc2)nc2ccccc21 | -9.16% | inactive | 
13 | COc1cc(NS(=O)(=O)c2ccc(N)cc2)nc(OC)n1 | 3.08% | inactive | 
